Screening data (PubChem BioAssay)
The full list was thinned out, with hits kept by preference.
HT1080 IDH1KD tx – kills HT-1080 cells with IDH1 knockdown; HT-1080 IDH1 knockdown viability, ATP luminescence, 48 h; hit rate 2% among 360,000; Potency, µM (top dose mostly 46.1 µM), inactives show top-dose activity, negative = toxicity, usual class: cytotoxic; AID 686971;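 note: potency is the fitted concentration of half-maximal effect; 0% = DMSO wells and -100% = cell-free medium wells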
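CellTiter-Glo luminescence after 48 h compound exposure at 37 degrees C of IDH1-knockdown HT-1080 cells in 5% FBS RPMI. %Activity scaled between DMSO wells and cell-free media wells, with curves fitted and assigned curve classes.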
TDP1 cell CPT – DT40-hTDP1 cell growth loss with CPT; AID 686979; Potency, µM (top dose mostly 46.2 µM), without a hit: at the top dose activity change, negative = growth inhibition, usual class: inhibitors; chicken DT40 Tdp1-/-;hTDP1 cells + 20 nM CPT, ATP luminescence, 48 h; hit rate 12% among 420,000; note: potency is the fitted concentration of half-maximal effect; nearly all actives have a fitted effect of over 55% in size
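Cell growth measured by CellTiter-Glo luminescence after a minimum 48 h, 37 C compound exposure with 20 nM CPT in Tdp1-knockout DT40 cells stably expressing hTDP1, seeded 400/well; qHTS titration format.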
12-LOX inh – inhibitors of human 12S-lipoxygenase ALOX12; P18054; purified 12hLO, xylenol orange hydroperoxide absorbance; hit rate 1.1% among 580,000; Potency, µM (top dose mostly 108 µM), for the others: at the highest dose activity change, negative = inhibition, most hits filed as inhibitors; note: potency is the fitted concentration of half-maximal effect
Target sequence (P18054 whole entry, looked up): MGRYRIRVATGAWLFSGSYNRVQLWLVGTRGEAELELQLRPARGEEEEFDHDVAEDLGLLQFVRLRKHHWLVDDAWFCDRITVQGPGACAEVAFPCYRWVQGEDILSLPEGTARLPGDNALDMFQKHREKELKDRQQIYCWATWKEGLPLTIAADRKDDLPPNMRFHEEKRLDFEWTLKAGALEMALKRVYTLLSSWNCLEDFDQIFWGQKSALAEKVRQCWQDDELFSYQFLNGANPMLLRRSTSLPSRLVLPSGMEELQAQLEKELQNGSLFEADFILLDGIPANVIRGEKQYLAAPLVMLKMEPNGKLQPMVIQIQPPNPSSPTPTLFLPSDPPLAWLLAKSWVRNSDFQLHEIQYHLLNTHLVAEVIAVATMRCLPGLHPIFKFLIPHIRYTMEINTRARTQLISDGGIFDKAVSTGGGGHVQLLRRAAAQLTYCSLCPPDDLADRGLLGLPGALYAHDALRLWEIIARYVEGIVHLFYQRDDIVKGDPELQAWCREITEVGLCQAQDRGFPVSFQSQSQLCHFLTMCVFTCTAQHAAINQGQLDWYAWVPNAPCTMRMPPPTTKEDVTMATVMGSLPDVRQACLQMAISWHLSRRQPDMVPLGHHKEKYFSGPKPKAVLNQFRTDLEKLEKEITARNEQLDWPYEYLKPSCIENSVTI
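Purified human 12hLO at 150 nM in 25 mM Hepes, 0.01% Triton X-100, pH 7.0, preincubated 15 min at room temperature with compound. Reaction started with 40 uM arachidonic acid, 30 min at room temperature. Hydroperoxide measured by Fe-xylenol orange, 573/405 nm absorbance ratio.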
HT1080-NT tox – kills 2HG-producing HT-1080-NT fibrosarcoma cells | HT-1080-NT fibrosarcoma viability, CellTiter-Glo ATP luminescence, 48 h | Potency, µM (doses to about 46.1 µM), inactives show top-dose activity, negative = less viability, hits mostly cytotoxic | hit rate 1.6% among 360,000;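 note: NT is the 2HG producing partner of a matched IDH1 knockdown line; potency is the fitted concentration of half-maximal effect; 0% = DMSO-treated cells and -100% = media-only wells without cells; nearly all actives have a fitted effect of over 55% in size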
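Toxicity toward the 2HG-producing NT line was scored as %Activity, normalised to DMSO and no-cell wells, from CellTiter-Glo luminescence after 48 hours' treatment.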
DT40 TDP1 no CPT – qHTS for Inhibitors of human tyrosyl-DNA phosphodiesterase 1 (TDP1): qHTS in cells in absence of CPT; hit rate 15% among 420,000; DT40 Tdp1-/- hTDP1 cells, no CPT, ATP luminescence, 48 h; Potency, µM (titrated, usually from 46.2 µM), without a hit: at the highest dose activity change, negative = growth inhibition, actives largely listed as inhibitors; note: potency is the fitted concentration of half-maximal effect; nearly all actives have a fitted effect of over 55% in size
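Luminescent ATP content (CellTiter-Glo) served as the growth readout. Knockout chicken DT40 cells expressing human TDP1 were exposed to compounds without camptothecin for a minimum 48 hr at 37 °C.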
IL-1B inflam inh – blocks inflammasome-driven IL-1 beta release; hit rate 4.7% among 360,000; AID 743279; THP-1 LPS/ATP IL-1B secretion, AlphaLISA, 16 h; stronger effect = lower value; activity change, % at 57.5 µM; in the data active = activity change below about -50%; inconclusive = mostly about -30% to -49%
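THP-1 cells pretreated 1 hr with compounds (up to 57.5 uM final), then stimulated with LPS (250 ng/mL final) plus ATP (1.25 mM final); secreted IL-1B measured by AlphaLISA after 16 hr, decreased signal indicating inhibition.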
Active calls of the source: *; ? = inconclusive; . = no result given; [ ] = another dose, or the depositor's remark. Unless noted, calls come from the whole dose curve; as a rule, active = well fitted curve in the direction sought with a large enough effect; inconclusive = small, poorly fitted or top-dose-only effect, or another doubt; inactive = no such curve, though single readings can be large; an effect the other way counts as inactive or inconclusive. Unless noted, % is set by controls: 0 for no effect and ±100 for the full control effect.

SMILES | HT1080 IDH1KD tx | TDP1 cell CPT | 12-LOX inh | HT1080-NT tox | DT40 TDP1 no CPT | IL-1B inflam inh
c1csc(CNc2nc(-c3ccc4c(c3)OCO4)nc3ccccc23)c1 | . | ? | 11µM* | . | ? | .
CCCCNC(=O)c1nc2ccccc2nc1-c1cccc(OC(F)(F)F)c1 | . | . | -8% | . | . | .
Cc1ccc(C(=O)N2CCC(Oc3ncccc3C(=O)N3CCCCC3)C2)cc1F (stereo unspecified) | . | . | 11% | . | . | .
O=C(Nc1ccc(N2CCCCC2)cc1)c1ccccn1 | 10µM* | 16µM* | . | 9.2µM* | 10µM* | -3
Cc1cccc(-n2ccc(C=O)c2)c1C | . | . | 19% | . | . | .
Cc1[nH]c2ccccc2c1/C=C(\C#N)C(=O)NC(C)c1ccccc1 (stereo unspecified) | ? | -18% | 7.1µM* | 5% | -28% | -23
Cc1ccc(C2N3CC4(C(C)C)CN2CC(C(C)C)(C3)C4=O)cc1 (stereo unspecified) | . | . | 2% | . | . | .
O=C(Nc1ccc(-c2ccccc2)cc1)c1ccc2c(c1)OCO2 | . | . | 8% | . | . | .
O=C(Nc1ccc(Cl)c(C(F)(F)F)c1)c1ccncc1 | -16% | ? | -8% | -9% | 15µM* | -9
CC(C)CNCc1cccc(C(N)=O)c1 | . | . | -2% | . | . | .
COc1ccc(S(=O)(=O)Nc2cccc3c2O[C@H](CN(C)S(=O)(=O)c2ccc(Cl)cc2)[C@H](C)CN([C@H](C)CO)C3=O)cc1 | -9% | ? | -3% | -8% | 18µM* | -18
CC1CCN(C(=O)CCc2nnc3ccc(NCc4ccc5c(c4)OCO5)nn23)CC1 | . | . | 8% | . | . | .
C[C@H](CO)N1C[C@H](C)[C@@H](CN(C)C(=O)NC2CCCCC2)Oc2c(NC(=O)CCC(F)(F)F)cccc2C1=O | 6% | ? | -2% | 8% | -20% | -1
COc1ccc(C2=C(Nc3ccc(C)cc3)c3ccccc3C2=O)cc1 | 18% | 5.2µM* | 5% | 1% | ? | 2
CCn1cc(CNC(=O)c2ccc3nc(Cc4ccccc4F)oc3c2)cn1 | -13% | 12µM* | -13% | -25% | 12µM* | ?
Cc1ccc(C(=O)Cn2c(N3CCOCC3)nc3c2c(=O)n(C)c(=O)n3C)cc1 | 2%[9.24 µM] | -12% | 1% | 0% | -13% | 33
CC(=O)N1CCCC(c2[nH]ccc2C(=O)N2CCN(c3ncccn3)CC2)C1 (stereo unspecified) | . | . | 5% | . | . | .
C=CCN(CC=C)C(=O)c1ccc2nc(Cc3ccc(OC)c(OC)c3)oc2c1 | ? | ? | 9% | -25% | 4.6µM* | ?
CCN(CC)CCCNC(=S)N1CCN(c2nc3ccccc3n2CC)CC1 | -12% | 33% | 17% | -20% | 1% | -19
CCCCOc1ccc(Cc2n[nH]c(=S)n2N)cc1 | 12% | ? | 8.9µM* | -2% | ? | -5
Cc1ccc(OCn2ccc(C(=O)NCc3ccnn3C)n2)c(C)c1 | . | . | 7% | . | . | .
CCCCC[C@H]1CN(CCc2ccccc2)C(=O)[C@@H]1CC(=O)NCc1ccc(OC)cc1 | -3% | ? | -17% | -4% | 18µM* | -78*
